Measured values: PubChem BioAssay
The list shows a part of the results. Activity calls are given as the source filed them.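 Rule for the calls, unless noted: active = inhibition above the hit cutoff computed for the primary STAT3 screen (cut at about 44% in these data); inactive = the rest.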

How the values were obtained:
[1] = blockers of IL-6 STAT3 signaling – U3A cells, luciferase, luminescence, confirmation (AID 1265); settings: IL-6 STAT3 luciferase reporter, at 5.7 µM, active compounds read high, cell line lacks STAT1;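 note: 0% = IL-6 plus DMSO and 100% = IL-6 plus nifuroxazide control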
[2] = inhibition of TNF-alpha-driven NF-kB transcription – cell-based, HEK293T, luciferase, TNF-alpha stimulus, counter-screen for STAT3 inhibitor project, confirmation (AID 1308;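 active = inhibition above the mean of solvent-only control wells plus 3 SD, cutoff set per campaign, cut at about 13% in these data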;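 note: 0% = TNF-alpha with DMSO and 100% = TNF-alpha with MG high control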); settings: HEK293T NF-kB luciferase reporter, TNF-alpha induced; at 5.7 µM; active compounds read high
[3] = inhibition of STAT1-driven transcription – cell-based, NIH 3T3, luciferase luminescence, IFN-gamma, counter-screen for STAT3 inhibitor project, confirmation (AID 1317;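 active = inhibition above the mean plus 3 SD of solvent-only control wells, limit set per screening run, cut at about 16% in these data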;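 note: 0% = DMSO with IFN-gamma and 100% = nifuroxazide control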); settings: NIH 3T3 STAT1-luciferase reporter, IFN-gamma induced, at 5.7 µM, active compounds read high
[4] = test system: DAF-12 nuclear receptor (Heterodera glycines), GAL4-LBD fusion; assay: hgDAF-12 GAL4 fusion reporter activation, retest – cell-based, luminescence, HEK293, GAL4-LBD fusion, confirmation (AID 743050;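 active = mean activation over triplicate wells above the hit cutoff derived from the earlier primary screen, cut at about 11% in these data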;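 note: 0% = DMSO low control and 100% = 2 mM sodium butyrate high control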); settings: HEK293 GAL4-hgDAF12 luciferase reporter, agonist mode; at 6.8 µM; active compounds read high; percent of butyrate response
[5] = molecular target: Oxysterols receptor LXR-beta (Homo sapiens) (UniProt P55055); assay: nonspecific reporter activation via LXR – cell-based, luminescence, HEK293, H. glycines campaign, counter-screen for hgDAF-12 agonist project, confirmation (AID 743051;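 active = mean activation of the triplicate above a set limit carried over from the primary screen, none filed active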); settings: HEK293 Gal4-LXR luciferase reporter, 24 h; at 6.8 µM; active compounds read high
[6] = molecular target: Oxysterols receptor LXR-beta (Homo sapiens) (UniProt P55055); assay: nonspecific reporter activation via LXR – cell-based, luminescence, HEK293, H. contortus campaign, counter-screen for hcDAF-12 agonist project, confirmation (AID 743027;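 active = mean percent activation of the reporter above a cutoff set as the average over tested compounds plus their standard deviation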); settings: HEK293 Gal4-LXR tk-luc reporter, 24 h, at 6.8 µM, active compounds read high, normalized: DMSO 0%, positive control 100%
[7] = test system: Nuclear hormone receptor DAF-12 (Haemonchus contortus); assay: hcDAF-12 luciferase reporter activation, retest – cell-based, luminescence, HEK293, lit1-tk-luc, triplicate, confirmation (AID 743032;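 active = mean activation across triplicate tests above the threshold derived from the earlier primary screen, cut at about 5.5% in these data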;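 note: 0% = DMSO only wells and 100% = 3 µM Δ7-dafachronic acid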); settings: HEK293 hcDAF-12 lit1-tk-luc reporter, at 6.8 µM, active compounds read high, % of Δ7-dafachronic acid response
[8] = molecular target: Photoreceptor-specific nuclear receptor (Homo sapiens) (UniProt Q9Y5X4); assay: retest of NR2E3-NCOR disrupting agonists – cell-based, luminescence, CHO-S two-hybrid, confirmation (AID 624378;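 active = average inhibition above a cutoff equal to the mean inhibition of all tested compounds plus one SD, cut at about 70% in these data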;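 note: 0% = DMSO in NR2E3 cells and 100% = DMSO in cells lacking NR2E3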); settings: CHO-S mammalian two-hybrid NR2E3-NCOR, luciferase luminescence; at 3.98 µM; active compounds read high
[9] = nonselective effects on VP16 transactivation – cell-based, luminescence, CHO-S, high throughput, counter-screen for NR2E3 agonist project, confirmation (AID 624379;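 active = mean inhibition above a cutoff equal to the average over all tested compounds plus one standard deviation, cut at about 70% in these data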;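 note: 0% = DMSO with VP16-transfected cells and 100% = DMSO with cells lacking VP16; higher means less reporter light so more repression of VP16 activity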); settings: CHO-S GAL4-VP16 luciferase reporter, at 3.98 µM, active compounds read high
[10] = VP16-driven transactivation reporter suppression – cell-based, luminescence, HEK293, counter-screen for COUP-TFII antagonist project (AID 687007; in the data active = inhibition above about 13%); settings: HEK293 Gal4-VP16 luciferase reporter, at 8.5 µM, active compounds read high
[11] = molecular target: COUP transcription factor 2 (Homo sapiens) (UniProt P24468); assay: retest of COUP-TFII reporter suppressors – cell-based, luciferase reporter, HEK293, triplicate, confirmation (AID 687008;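 active = mean inhibition over three repeats above a set limit taken from the earlier primary screen, cut at about 38% in these data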;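 note: 100% = cells given the luciferase reporter alone without the COUP-TF2 vector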); settings: HEK293 NGFI-A luciferase reporter, luminescence; at 8.5 µM; active compounds read high
[12] = StAR promoter reporter inhibitors, counter-screen for LRH-1 inverse agonist project, cell-based, luminescence, high throughput (AID 651611; in the data active = inhibition above about 28%); settings: StAR promoter luciferase reporter counterscreen, at 3.6 µM, active compounds read high
[13] = molecular target: Nuclear receptor subfamily 5 group A member 2 (Homo sapiens) (UniProt O00482); assay: NR5A2 activity suppression in reporter cells – cell-based, luminescence, confirmation (AID 651613; in the data active = inhibition above about 42%;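 note: HEK293T cells co-transfected with LRH-1 and StAR promoter luciferase reporter; 0% = vehicle wells and 100% = parental cells lacking receptor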); settings: cell-based LRH-1 luciferase reporter, inverse agonism; at 3.6 µM; active compounds read high
[14] = molecular target: Steroidogenic factor 1 (Homo sapiens) (UniProt Q13285); assay: inverse agonism at SF1 nuclear receptor – cell-based, luminescence, high throughput, counter-screen for LRH-1 inverse agonist project (AID 651614; in the data active = inhibition above about 44%;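 note: cells cotransfected with StAR promoter reporter and SF1 expression vector; 0% = vehicle on cells with receptor and 100% = vehicle on cells lacking receptor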); settings: cell-based SF1 luciferase reporter, at 3.6 µM, active compounds read high
[15] = compounds suppressing VP16-driven luciferase signal – cell-based, luminescence, high throughput, counter-screen for LRH-1 inverse agonist project (AID 651615; in the data active = inhibition above about 33%); settings: Gal4-VP16 luciferase reporter cells, at 3.6 µM, active compounds read high
[16] = molecular target: Nuclear receptor coactivator 1 (Homo sapiens) (UniProt Q15788); assay: NCOA1 GAL4-fusion reporter inhibition – cell-based, luminescence, quadruplicate, confirmation (AID 588820;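 active = mean inhibition above 46.68%, the untreated control wells mean plus 3 SD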;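 note: 0% = DMSO wells and 100% = gossypol 36 µM treated wells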); settings: HEK293 GAL4-SRC1 luciferase reporter, at 3.6 µM, active compounds read high
[17] = repression of VP16-driven luciferase reporter – cell-based, luminescence, high throughput, counter-screen for SRC1 inhibitor project (AID 588824; in the data active = inhibition above about 25%); settings: cell-based VP16 transactivation luciferase luminescence; at 3.6 µM; active compounds read high
[18] = molecular target: Peroxisome proliferator-activated receptor gamma (Homo sapiens) (UniProt P37231); assay: retested PPARg-SRC-2 recruitment enhancers – biochemical, HTS, confirmation (AID 1297; in the data active = activation above about 22%;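 note: 0% = vehicle alone and 100% = reference agonist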); settings: biochemical SRC-2 recruitment by PPARgamma; at 8 µM; active compounds read high
[19] = molecular target: Peroxisome proliferator-activated receptor gamma (Homo sapiens) (UniProt P37231); assay: retest of SRC-1 recruitment enhancers for PPARgamma – biochemical, confirmation (AID 1300; in the data active = activation above about 20%;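 note: 0% = vehicle wells and 100% = reference agonist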); settings: PPARgamma–SRC-1 coactivator recruitment biochemical assay; at 8 µM; active compounds read high
[20] = molecular target: Peroxisome proliferator-activated receptor gamma (Homo sapiens) + Nuclear receptor coactivator 3 (Homo sapiens) (UniProt P37231+Q9Y6Q9); assay: agonists promoting SRC-3 binding to PPARgamma – biochemical, confirmation (AID 1301; in the data active = activation above about 24%;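 note: 0% = vehicle wells and 100% = reference agonist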); settings: biochemical PPARgamma-SRC-3 coactivator recruitment, agonist mode; at 8 µM; active compounds read high
[21] = molecular target: Nuclear receptor coactivator 3 (Homo sapiens) (UniProt Q9Y6Q9); assay: NCOA3 GAL4-fusion reporter inhibition – cell-based, luminescence, quadruplicate, confirmation (AID 588792;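 active = mean inhibition over 43.08%, the solvent-only control mean plus 3 SD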;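 note: 0% = DMSO treated cells and 100% = gossypol at 36 µM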); settings: HEK293 GAL4-SRC3 luciferase reporter, at 3.6 µM, active compounds read high
[22] = test system: transactivating tegument protein VP16 (Human herpesvirus 1), Gal4-VP16 luciferase reporter; assay: repression of VP16-driven luciferase reporter – cell-based, luminescence, high throughput, counter-screen for SRC3 inhibitor project (AID 588794; in the data active = inhibition above about 30%); settings: mammalian cells, at 3.6 µM, active compounds read high
[23] = molecular target: Receptor-interacting serine/threonine-protein kinase 2 (Homo sapiens) (UniProt O43353); assay: inhibitors of RIPK2 association with NOD2 – fluorescence, CHO cells, BLA complementation, triplicate, confirmation (AID 624370;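 active = mean inhibition across replicates above a set limit taken from the earlier primary screen, cut at about 21% in these data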;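 note: 0% = DMSO-only wells and the high end = clavulanate BLA-blocked wells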); settings: CCF4 FRET, at 4.98 µM, active compounds read high
[24] = BLA reporter readout interference – cell-based, CHO-K1 CMV-bla, CCF4 FRET, fluorescence, artefact control for NOD2-RIPK2 interaction inhibitor project, confirmation (AID 624371;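 active = mean inhibition above the low-control mean inhibition plus three low-control SD, cut at about 11% in these data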;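 note: 0% = DMSO only wells and 100% = clavulanate high control wells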); settings: CCF4 FRET ratio, counterscreen, at 4.98 µM, active compounds read high

Chain of Peroxisome proliferator-activated receptor gamma (Homo sapiens) + Nuclear receptor coactivator 3 (Homo sapiens) (P37231 whole entry, looked up, the tested form may be a part): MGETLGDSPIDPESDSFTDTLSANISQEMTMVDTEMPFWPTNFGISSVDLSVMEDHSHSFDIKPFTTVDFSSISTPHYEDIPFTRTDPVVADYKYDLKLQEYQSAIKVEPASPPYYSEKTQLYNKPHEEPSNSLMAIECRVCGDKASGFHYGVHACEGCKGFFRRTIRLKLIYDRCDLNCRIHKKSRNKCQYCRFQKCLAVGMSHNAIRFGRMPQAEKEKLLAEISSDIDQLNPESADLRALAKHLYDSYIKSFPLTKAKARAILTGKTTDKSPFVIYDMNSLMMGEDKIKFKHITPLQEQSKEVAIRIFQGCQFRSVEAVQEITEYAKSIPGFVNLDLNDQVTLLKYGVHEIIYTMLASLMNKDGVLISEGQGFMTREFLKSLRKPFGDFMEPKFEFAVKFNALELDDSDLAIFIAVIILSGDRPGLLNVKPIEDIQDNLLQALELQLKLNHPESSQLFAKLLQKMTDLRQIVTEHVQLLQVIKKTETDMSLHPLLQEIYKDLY
Chain of Peroxisome proliferator-activated receptor gamma (Homo sapiens) + Nuclear receptor coactivator 3 (Homo sapiens) (Q9Y6Q9 whole entry, looked up, the tested form may be a part): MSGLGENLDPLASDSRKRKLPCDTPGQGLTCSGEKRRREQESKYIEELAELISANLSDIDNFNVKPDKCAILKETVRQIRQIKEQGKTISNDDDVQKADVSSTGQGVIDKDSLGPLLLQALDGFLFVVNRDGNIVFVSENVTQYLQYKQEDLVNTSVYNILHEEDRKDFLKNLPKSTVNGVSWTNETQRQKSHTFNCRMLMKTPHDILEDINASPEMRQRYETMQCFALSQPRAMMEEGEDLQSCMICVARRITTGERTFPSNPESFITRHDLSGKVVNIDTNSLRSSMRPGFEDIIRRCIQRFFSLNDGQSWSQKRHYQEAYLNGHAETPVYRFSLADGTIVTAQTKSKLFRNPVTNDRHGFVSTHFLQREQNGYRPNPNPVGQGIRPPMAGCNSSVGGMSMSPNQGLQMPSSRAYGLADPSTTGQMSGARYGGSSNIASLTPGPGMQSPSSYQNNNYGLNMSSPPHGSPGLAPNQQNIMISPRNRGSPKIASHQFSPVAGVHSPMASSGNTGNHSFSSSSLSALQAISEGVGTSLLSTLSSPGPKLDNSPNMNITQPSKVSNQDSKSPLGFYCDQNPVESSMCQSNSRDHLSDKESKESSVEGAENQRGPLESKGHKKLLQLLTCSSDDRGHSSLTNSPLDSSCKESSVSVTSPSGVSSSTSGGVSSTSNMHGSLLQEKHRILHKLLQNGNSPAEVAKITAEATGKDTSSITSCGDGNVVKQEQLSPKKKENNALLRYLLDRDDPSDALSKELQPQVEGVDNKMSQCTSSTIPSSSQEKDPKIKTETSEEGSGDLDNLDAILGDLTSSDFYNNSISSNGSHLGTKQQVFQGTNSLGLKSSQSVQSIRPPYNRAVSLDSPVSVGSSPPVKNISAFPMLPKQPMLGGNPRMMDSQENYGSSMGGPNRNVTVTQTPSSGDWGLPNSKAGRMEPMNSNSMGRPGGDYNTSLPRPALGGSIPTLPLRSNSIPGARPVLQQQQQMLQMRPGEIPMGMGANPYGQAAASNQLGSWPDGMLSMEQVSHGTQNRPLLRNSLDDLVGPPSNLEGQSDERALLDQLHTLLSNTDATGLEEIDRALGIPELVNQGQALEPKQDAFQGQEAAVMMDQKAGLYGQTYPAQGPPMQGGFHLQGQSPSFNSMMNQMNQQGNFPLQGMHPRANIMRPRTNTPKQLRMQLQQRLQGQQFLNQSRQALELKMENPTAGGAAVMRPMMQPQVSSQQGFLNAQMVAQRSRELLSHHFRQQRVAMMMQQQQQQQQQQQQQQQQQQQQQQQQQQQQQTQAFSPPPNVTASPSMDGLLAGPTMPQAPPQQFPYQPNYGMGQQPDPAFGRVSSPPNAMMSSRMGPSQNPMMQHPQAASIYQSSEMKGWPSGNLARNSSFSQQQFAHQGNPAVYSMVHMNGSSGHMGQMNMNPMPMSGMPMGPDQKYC
Chain of Peroxisome proliferator-activated receptor gamma (Homo sapiens) (P37231 whole entry, looked up): as the sequence (P37231 whole entry, looked up, the tested form may be a part) above
Chain of Oxysterols receptor LXR-beta (Homo sapiens) (P55055 whole entry, looked up, the tested form may be a part): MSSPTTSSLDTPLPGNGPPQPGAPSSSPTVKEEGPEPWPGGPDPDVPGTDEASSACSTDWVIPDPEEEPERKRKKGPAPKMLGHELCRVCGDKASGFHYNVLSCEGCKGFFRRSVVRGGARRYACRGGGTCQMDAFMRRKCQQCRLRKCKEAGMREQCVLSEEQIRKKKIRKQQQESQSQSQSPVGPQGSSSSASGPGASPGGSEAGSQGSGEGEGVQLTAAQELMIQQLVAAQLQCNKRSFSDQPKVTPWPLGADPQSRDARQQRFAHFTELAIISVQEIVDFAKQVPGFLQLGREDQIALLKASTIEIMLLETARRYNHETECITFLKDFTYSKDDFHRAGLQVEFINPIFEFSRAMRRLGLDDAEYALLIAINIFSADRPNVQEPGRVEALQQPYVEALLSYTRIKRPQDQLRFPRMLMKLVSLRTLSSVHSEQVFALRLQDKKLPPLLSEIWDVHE
Chain of Nuclear receptor subfamily 5 group A member 2 (Homo sapiens) (O00482 whole entry, looked up): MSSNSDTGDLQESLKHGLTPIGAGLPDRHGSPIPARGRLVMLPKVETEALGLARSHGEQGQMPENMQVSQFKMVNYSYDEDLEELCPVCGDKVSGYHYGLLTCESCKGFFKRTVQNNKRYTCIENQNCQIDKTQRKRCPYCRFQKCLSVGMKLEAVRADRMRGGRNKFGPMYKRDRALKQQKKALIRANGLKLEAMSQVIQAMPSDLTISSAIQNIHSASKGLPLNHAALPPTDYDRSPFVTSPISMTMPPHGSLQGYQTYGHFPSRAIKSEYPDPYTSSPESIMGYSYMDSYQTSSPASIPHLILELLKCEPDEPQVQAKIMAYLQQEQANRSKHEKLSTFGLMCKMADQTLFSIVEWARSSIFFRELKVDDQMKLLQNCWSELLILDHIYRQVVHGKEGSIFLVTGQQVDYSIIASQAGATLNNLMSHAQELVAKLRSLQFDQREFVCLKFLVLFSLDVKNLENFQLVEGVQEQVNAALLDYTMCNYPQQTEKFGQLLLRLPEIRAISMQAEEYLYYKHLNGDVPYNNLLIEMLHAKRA
Chain of Photoreceptor-specific nuclear receptor (Homo sapiens) (Q9Y5X4 whole entry, looked up): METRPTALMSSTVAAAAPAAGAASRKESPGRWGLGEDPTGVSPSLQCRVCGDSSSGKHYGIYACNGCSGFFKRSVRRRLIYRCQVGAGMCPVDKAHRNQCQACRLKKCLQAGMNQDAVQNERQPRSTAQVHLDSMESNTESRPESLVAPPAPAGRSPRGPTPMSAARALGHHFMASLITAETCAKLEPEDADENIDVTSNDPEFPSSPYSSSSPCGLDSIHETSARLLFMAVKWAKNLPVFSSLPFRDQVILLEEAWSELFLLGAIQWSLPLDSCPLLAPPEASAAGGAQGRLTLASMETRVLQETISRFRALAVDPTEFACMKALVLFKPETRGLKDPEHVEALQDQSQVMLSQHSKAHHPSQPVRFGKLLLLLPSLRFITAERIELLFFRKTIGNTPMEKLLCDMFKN
Chain of Steroidogenic factor 1 (Homo sapiens) (Q13285 whole entry, looked up, the tested form may be a part): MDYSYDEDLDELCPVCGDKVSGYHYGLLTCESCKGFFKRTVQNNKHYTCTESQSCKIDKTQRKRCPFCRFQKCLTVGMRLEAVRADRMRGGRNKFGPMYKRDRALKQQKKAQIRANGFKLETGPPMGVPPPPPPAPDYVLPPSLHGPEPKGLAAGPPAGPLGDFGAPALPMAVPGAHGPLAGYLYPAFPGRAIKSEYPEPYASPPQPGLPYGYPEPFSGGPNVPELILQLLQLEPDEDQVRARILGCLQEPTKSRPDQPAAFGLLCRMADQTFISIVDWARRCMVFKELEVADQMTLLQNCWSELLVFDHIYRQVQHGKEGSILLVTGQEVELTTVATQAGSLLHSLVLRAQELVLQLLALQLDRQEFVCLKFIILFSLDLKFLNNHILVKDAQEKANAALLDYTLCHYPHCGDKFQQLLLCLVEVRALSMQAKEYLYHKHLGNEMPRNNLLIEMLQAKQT
Chain of COUP transcription factor 2 (Homo sapiens) (P24468 whole entry, looked up): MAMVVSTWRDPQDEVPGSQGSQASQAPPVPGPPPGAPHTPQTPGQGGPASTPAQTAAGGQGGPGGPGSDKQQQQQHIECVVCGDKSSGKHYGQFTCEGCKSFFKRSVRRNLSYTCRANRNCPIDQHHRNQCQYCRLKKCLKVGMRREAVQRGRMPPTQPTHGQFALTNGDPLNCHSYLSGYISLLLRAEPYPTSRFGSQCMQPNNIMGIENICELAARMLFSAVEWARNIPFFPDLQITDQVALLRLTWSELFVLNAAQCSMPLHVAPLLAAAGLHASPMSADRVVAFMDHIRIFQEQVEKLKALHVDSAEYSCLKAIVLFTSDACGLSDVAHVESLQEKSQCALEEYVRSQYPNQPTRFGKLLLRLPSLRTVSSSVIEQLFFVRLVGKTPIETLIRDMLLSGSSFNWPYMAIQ
Chain of Nuclear receptor coactivator 3 (Homo sapiens) (Q9Y6Q9 whole entry, looked up, the tested form may be a part): as the sequence (Q9Y6Q9 whole entry, looked up, the tested form may be a part) above

O=C(Nc1ccn(Cc2ccccc2)n1)c1n[nH]c([N+](=O)[O-])c1Cl
inactive: inhibition [1] 12.7% | inhibition [2] -0.1% | inhibition [3] -63.1% | activation [5] 0.82%
active: activation [4] 11.6%

COc1cc(SC)ccc1C(=O)Nc1cc(C)ccn1
active: activation [4] 17.2%
inactive: inhibition [1] 8.73% | inhibition [2] -35.4% | inhibition [3] -139% | activation [6] 1.02% | activation [7] 4.37% | activation [5] 1.05%

COc1ccc(Cn2c(=O)sc3ccccc32)cc1OC
active: inhibition [8] 70.9%
inactive: inhibition [1] 36.6% | inhibition [2] 2.57% | inhibition [3] 13.3% | inhibition [9] 64.8% | inhibition [10] -3.5% | inhibition [11] 26.6%

COc1ccc(Nc2ncc(F)c(N3CCOCC3)n2)cc1
inactive: inhibition [1] 3.37% | inhibition [2] -21.5% | inhibition [3] -107% | activation [5] 1%
active: activation [4] 16.1%

Cc1nc(CNS(=O)(=O)c2ccc(Oc3ccccc3)cc2)cs1
active: inhibition [1] 43.6% | inhibition [8] 87.9% | inhibition [9] 82.8% | inhibition [13] 44.6% | inhibition [14] 43.7% | inhibition [15] 37%
inactive: inhibition [2] 6.1% | inhibition [3] 12.1% | inhibition [12] 11% | inhibition [10] 1.48% | inhibition [11] 27%

Cc1ccc(S(=O)(=O)Nc2ccc3ncccc3c2)cc1
active: inhibition [3] 18% | inhibition [8] 89.4% | inhibition [9] 74.4% | inhibition [13] 47.2%
inactive: inhibition [1] 42.9% | inhibition [2] 3.83% | inhibition [16] -9.28% | inhibition [17] 5.01% | inhibition [12] 14.9% | inhibition [14] 36.3% | inhibition [15] 18.1%

CCOc1ccc(NC(=O)CSc2ncnc3c2sc2ccccc23)cc1
active: activation [18] 46% | activation [19] 29.5% | activation [20] 32.6%

CC(C)(CNC(=O)c1ccc(Cl)c(S(=O)(=O)N2CCc3ccccc3C2)c1)N1CCOCC1
inactive: inhibition [3] 9% | inhibition [21] 7.77% | inhibition [10] 0.6%
active: inhibition [1] 57.1% | inhibition [2] 13.4% | inhibition [22] 32.8% | inhibition [11] 38.9%

OCC1(CCc2ccccc2)CCN(Cc2ccc3nsnc3c2)CC1
active: activation [18] 32.8% | activation [19] 26.3%
inactive: activation [20] 22.9%

CCCc1ccc(-c2csc(NC(=O)Cc3cccs3)n2)cc1
active: inhibition [23] 32.7% | inhibition [24] 31.1%
inactive: inhibition [1] 34.2% | inhibition [2] 4.13% | inhibition [3] 4.43% | inhibition [10] -25% | inhibition [11] 15.2%

O=C(Nc1nc(-c2ccc3c(c2)OCO3)cs1)c1ccncc1
active: inhibition [1] 49.5% | inhibition [11] 50.7%
inactive: inhibition [2] 11.5% | inhibition [3] 6.97% | inhibition [10] -26.7%

Cc1ccc(N/C=C/C(=O)c2ccccc2)cc1C
active: inhibition [2] 13.8% | activation [7] 16.8%
inactive: inhibition [1] 20.9% | inhibition [3] -55.2% | activation [6] 1.51% | activation [4] 8.78% | activation [5] 1.25%

Cc1ccc(OCC(=O)Nc2ccc(-c3nc4ncccc4o3)cc2)cc1
inactive: activation [18] 2.88% | activation [19] 8.01% | activation [20] 5.41%

CN(Cc1cccnc1)C(=O)c1cc(COc2ccc3ncccc3c2)on1
active: inhibition [1] 75.9% | inhibition [2] 25.1% | inhibition [3] 27.1% | inhibition [17] 26.4% | inhibition [8] 89.1% | inhibition [9] 78.8% | inhibition [11] 59%
inactive: inhibition [16] -14.7% | inhibition [10] 0.64%

CC(C)CC(=O)N/C(N)=N/c1nc2ccccc2s1
active: activation [7] 5.93%
inactive: inhibition [1] 6.93% | inhibition [2] -39.6% | inhibition [3] -138% | activation [6] 1.25%

CCCOC(=O)c1[nH]c2c(c1C)C(=O)CC(c1cc(OC)c(OC)c(OC)c1)C2 (centres undefined)
active: inhibition [1] 61% | inhibition [2] 29% | inhibition [3] 25.8% | inhibition [8] 73.9% | inhibition [12] 29% | inhibition [13] 54.7% | inhibition [14] 54.1% | inhibition [15] 41% | inhibition [11] 49.6%
inactive: inhibition [9] 65% | inhibition [10] 6.54%

c1coc(CNc2ncnc3ccccc23)c1
active: inhibition [2] 15.2% | inhibition [3] 30.5% | inhibition [8] 71.1% | inhibition [11] 40.9%
inactive: inhibition [1] 40.4% | inhibition [9] 56.3% | inhibition [10] 4.88%

Cc1cc(C)c2c(c1)cc(C)c1nnc(SCC(=O)Nc3cc(C)on3)n12
inactive: activation [18] 18.6% | activation [19] 17.6% | activation [20] 12.5%

CCn1c(=O)cc(SCC(=O)NCc2ccc3c(c2)OCO3)c2ccccc21
active: activation [18] 22.7%
inactive: activation [19] 15.8% | activation [20] 18.1%

O=c1oc(/C=C/c2ccccc2)nc2ccccc12
active: activation [4] 14.4%
inactive: inhibition [1] 10.7% | inhibition [2] -7.17% | inhibition [3] -42.9% | activation [5] 0.58%

COc1ccccc1Oc1ccc(S(=O)(=O)Nc2cccnc2)cc1
active: inhibition [8] 95.5% | inhibition [9] 75.8%
inactive: inhibition [1] 33% | inhibition [2] 5.8% | inhibition [3] 8.77%
